# Laboratory results taken from article PMC5540273 (PLoS ONE, 2017).
# Columns and labels:
# Conditions in all cases: concentration: 1 μM,replicates: in singlicate; n = 1
# PIP5K1A = test system: PIP5K1A
# PIP5K1C = test system: PIP5K1C
# PIP5K2B = test system: PIP5K2B
# PIP5K2C = test system: T1, PIP5K2C
# T1 construct: gene PIP4K2C
# PKAC-alpha = test system: T2, PKAC-alpha
# T2 construct: gene PRKACA
# PKAC-beta = test system: T3, PKAC-beta
# T3 construct: gene PRKACB
# PKMYT1 = test system: PKMYT1
# PKN1 = test system: PKN1
# PKN2 = test system: PKN2
# PLK1 = test system: PLK1
# 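Further: KINOMEscan kinase panel screen.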
Structure (SMILES),%Inh (PIP5K1A) [%],%Inh (PIP5K1C) [%],%Inh (PIP5K2B) [%],%Inh (PIP5K2C) [%],%Inh (PKAC-alpha) [%],%Inh (PKAC-beta) [%],%Inh (PKMYT1) [%],%Inh (PKN1) [%],%Inh (PKN2) [%],%Inh (PLK1) [%]
CC(C)N1C(=O)Cc2cc(Nc3ncc(C(F)(F)F)c(NCc4cccc(S(C)(=O)=O)c4)n3)ccc21,34,0,57,52,0,0,15,24,7,28
O=C(NCCNc1ccnc(NCc2ccc(F)cc2)n1)c1cc2ccccc2s1 [GSK1379944],0,100,20,12,7,14,74,0,0,0
COc1ccc(C[C@@H](CN)NC(=O)c2cc(Br)c(-c3ccnc4[nH]ccc34)s2)cc1.Cl.Cl [GSK1389063],46,30,64,59,99.7,99.7,0,95.8,90,0
O=C(NCCCN1CCOC1=O)c1cnc(NCc2cc(Cl)ccc2Cl)nc1NC1CCCC1,0,39,0,7,4,6,27,0,10,0
Cc1cc2cn[nH]c2cc1-c1cccc2c(N)c(C(N)=O)nnc12,16,0,0,10,1,0,0,0,0,15
CN(C)CCOc1ccc(-c2cc(-c3c[nH]nc3-c3ccccn3)ccn2)cc1 [GW835314],0,16,26,8,10,0,0,100,3,42
Cc1cc(C(=O)Nc2ccc(Oc3ccc4nc(NC(=O)C5CC5)cn4n3)cc2)nn1-c1ccccc1,3,27,50,22,0,21,0,0,11,0
Nc1nc(Nc2ccccc2)cc(-c2ccc3c(N)n[nH]c3c2)n1 [GSK2225749],46,82,38,61,0,0,0,50,0,0
NC(=O)c1cc(-c2ccccc2)cc2c(C3CCNCC3)c[nH]c12 [GSK301362],0,33,14,75,0,11,17,50,0,10
C[C@@H](Oc1cc(-c2cnn(C3CCNCC3)c2)cnc1N)c1c(Cl)ccc(F)c1Cl,0,0,79,0,0,0,0,2,0,0
CC(C)Nc1cc(-c2ccc3c(N)n[nH]c3c2)nc(N)n1 [GSK2221681],56,28,32,0,0,0,0,29,0,0
C=CC(=O)Nc1cc2c(Nc3ccc(F)c(Cl)c3)ncnc2cc1OCCCN1CCOCC1 [GW781483],18,0,0,27,11,10,20,18,0,0
CCn1c(-c2nonc2N)nc2c(C#CC(C)(C)O)nc(OCCN)cc21.Cl.Cl [GSK902056],1,86,9,13,67,81,8,8,0,0
C[C@@H]1CCN(C(=O)CC#N)C[C@@H]1N(C)c1ncnc2[nH]ccc12,0,0,0,0,0,0,20,–,–,0
CCN(CC)CCCCNc1ncc2cc(-c3c(Cl)cccc3Cl)c(NC(=O)NC(C)(C)C)nc2n1,0,0,0,3,11,0,0,0,4,0
Cc1ccc2c(-c3ccncc3)c(-c3ccc(F)cc3)nn2c1.Cl [GW461484],24,24,31,10,18,22,0,0,8,0
C[C@H]1Oc2cc(cnc2N)-c2c(nn(C)c2C#N)CN(C)C(=O)c2ccc(F)cc21,0,44,0,0,18,0,33,12,0,0
Cl.Cl.Nc1nc(-c2ccc3c(N)n[nH]c3c2)cc(N2CCCC(NC(=O)c3ccccc3)C2)n1 (stereo not shown) [GSK2286775],56,55,38,25,0,0,5,41,0,0
Cc1ccc(-n2nc(C(C)(C)C)cc2NC(=O)Nc2ccc(OCCN3CCOCC3)c3ccccc23)cc1 [GW839464],0,37,23,19,0,34,21,100,0,24
CNC(=O)c1ccccc1Sc1ccc2c(/C=C/c3ccccn3)n[nH]c2c1,12,0,12,0,0,0,100,0,0,0
Cl.Cl.NC[C@H](Cc1ccc(C(F)(F)F)cc1)NC(=O)c1cc(Br)c(-c2ccnc3[nH]ccc23)s1 [GSK1487252],0,22,39,3,99.4,98.8,10,12,79,0
Cc1occc1-c1nc(N)c(OC[C@@H](N)Cc2c[nH]c3ccccc23)cc1-c1cc2c(C)n[nH]c2cn1 [GSK1660450],65,42,11,0,99.9,99.3,24,63,22,57
Cc1n[nH]c2ccc(-c3cc(OC[C@@H](N)Cc4ccccc4)cnc3-c3ccoc3)cc12.O=C(O)C(F)(F)F.O=C(O)C(F)(F)F [GSK507358],0,38,41,31,98.9,98,0,33,9,3
CCN(CC)CCOc1ccc(Nc2ncc3cc(-c4c(Cl)cccc4Cl)c(=O)n(C)c3n2)cc1 [SB-601273],72,82,16,90.7,26,0,98.6,57,6,26
Cl.Cl.NC[C@H](CC1CCCCC1)NC(=O)c1cc(Br)c(-c2ccnc3[nH]ccc23)s1 [GSK1581427],63,35,89,36,99.5,99.6,0,31,82,0
Cl.Oc1cc(-c2nc(-c3ccccc3)[nH]c2-c2ccncc2)ccc1Cl [SB-386023],30,0,16,0,5,1,0,0,33,1
CN(C)CC(O)COc1ccc(Nc2nccc(-c3cnn4nc(N5CCOCC5)ccc34)n2)cc1 (stereo not shown) [GW767488],37,24,77,82,0,0,9,13,38,37
